# Screens as filed in PubChem.
# HT1080 IDH1KD tx = HT-1080 IDH1 knockdown cell toxicity (counter line). AID 686971. Potency, µM (doses to about 46.1 µM), without a hit: at the highest dose activity, negative = toxicity, most hits filed as cytotoxic. 2% of 360,000 active. HT-1080 IDH1 knockdown viability, ATP luminescence, 48 h;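 also: potency is read from the fitted curve at half-maximal effect; 0% = DMSO wells and -100% = cell-free medium wells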
#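 After a 2 h attachment period, IDH1KD HT-1080 cells took pin-transferred compound for 48 h at 37 °C; ATP-based luminescence after 10 min room-temperature reagent incubation reported viability.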
# TDP1 cell CPT = DT40-hTDP1 cell growth loss with CPT | chicken DT40 Tdp1-/-;hTDP1 cells + 20 nM CPT, ATP luminescence, 48 h | Potency, µM (highest dose often 46.2 µM), without a hit: at the top dose activity change, negative = growth inhibition, actives largely listed as inhibitors | 12% of 420,000 active | AID 686979; also: potency is read from the fitted curve at half-maximal effect; nearly all actives have a fitted effect of over 55% in size
#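 Chicken DT40 Tdp1-/- cells stably complemented with human TDP1 were seeded at 400 cells/well in medium containing 20 nM camptothecin, exposed to pin-transferred compounds, and grown at 37 °C for at least 48 hr. Viability was read as ATP luminescence.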
# TDP1 cell noCPT = qHTS for Inhibitors of human tyrosyl-DNA phosphodiesterase 1 (TDP1): qHTS in cells in absence of CPT | DT40 Tdp1-/- hTDP1 cells, no CPT, ATP luminescence, 48 h | 15% of 420,000 active | Potency, µM (doses to about 46.2 µM), without a hit: at the highest dose activity change, negative = growth inhibition, hits mostly inhibitors; also: potency is read from the fitted curve at half-maximal effect; nearly all actives have a fitted effect of over 55% in size
#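 Stably hTDP1-transfected Tdp1-null chicken DT40 cells were treated with library compounds minus camptothecin and grown for at least 48 hr at 37 °C, after which cellular ATP was quantified by luminescence.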
# 12-LOX inh = inhibitors of human 12S-lipoxygenase ALOX12; P18054; Potency, µM (titrated, usually from 108 µM), for inactives: at the highest dose activity change, negative = inhibition, actives largely listed as inhibitors; purified 12hLO, xylenol orange hydroperoxide absorbance; AID 1671190; 1.1% of 580,000 active; also: potency is read from the fitted curve at half-maximal effect
#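 Purified human 12hLO (150 nM final) in 25 mM Hepes, 0.01% Triton X-100, pH 7.0 was preincubated 15 min at room temperature with compound. Then 40 uM arachidonic acid was added, 30 min. Hydroperoxide was read by Fe-XO absorbance ratio 573/405 nm.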
# IL-1B inflam inh = inflammasome signaling inhibition, IL-1 beta readout | THP-1 LPS/ATP IL-1B secretion, AlphaLISA, 16 h; hits give low values | activity change, % at 57.5 µM | 4.7% of 360,000 active | AID 743279; in the data active = activity change below about -50%; inconclusive = mostly about -30% to -49%
#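 Secreted IL-1B measured by AlphaLISA bead assay after 16 h compound exposure of THP-1 cells; compounds (final up to 57.5 uM) added 1 h before LPS (250 ng/mL) and ATP (1.25 mM) stimulation; lower signal means less secretion.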
# HT1080NT lethal = kills 2HG-producing HT-1080-NT fibrosarcoma cells | HT-1080-NT fibrosarcoma viability, CellTiter-Glo ATP luminescence, 48 h | Potency, µM (top dose mostly 46.1 µM), inactives show top-dose activity, negative = less viability, usual class: cytotoxic | 1.6% of 360,000 active | AID 686970;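 also: NT is the 2HG producing partner of a matched IDH1 knockdown line; potency is read from the fitted curve at half-maximal effect; 0% = DMSO-treated cells and -100% = media-only wells without cells; nearly all actives have a fitted effect of over 55% in size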
#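 750 cells/well, RPMI + 5% FBS; 2 h settle, compound pin-transfer, 48 h at 37 degrees C. CellTiter-Glo 10 min RT, luminescence. Normalized to DMSO and media-only wells.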
# Numbers without * were called inactive; ? = inconclusive; . = no result shown; [ ] = dose if it differs, or a comment. The sample as a whole holds a higher share of hits than the screen did. Unless noted, calls follow the shape of the dose curve; as a rule, active = well fitted curve in the direction sought with a large enough effect; inconclusive = small, poorly fitted or top-dose-only effect, or another doubt; inactive = no such curve, though single readings can be large; an effect the other way counts as inactive or inconclusive. Unless noted, % is scaled to controls: 0 for no effect and ±100 for the full control effect.
SMILES,HT1080 IDH1KD tx,TDP1 cell CPT,TDP1 cell noCPT,12-LOX inh,IL-1B inflam inh,HT1080NT lethal
C=CCN1C(=O)c2ccccc2NC1c1ccc(Br)s1 (configuration not stated),12.0%,-22.8%,?,-0.3%,-20.4,8.3%
Cc1csc(NC(=O)c2cc(C)oc2C)n1,-14.8%,-8.3%,-27.4%,-18.7%,-23.1,0.5%
CC(C)(C)c1ccc(OCCCn2ccnc2)cc1,-23.9%,-2.5%,?,-26.3%,-68.3*,-12.4%
CCOc1cccc(C(=O)Nc2ccc3oc(Cc4ccc(Cl)cc4)nc3c2)c1,?,?,?,0.0%,-15.3,-26.7%
Cc1ccc(NC(=S)NCC2CCN(C(C)c3ccccc3)C2)cc1 (configuration not stated),-3.0%,20.6µM*,16.4µM*,?,?,-28.0%
COc1ccc(Cn2c(C)nc3ccc([N+](=O)[O-])cc3c2=O)cc1,-2.8%,?,20.6µM*,?,3.5,-2.2%
CC1CCCC(C)N1C(=O)CSc1nnc(COc2ccccc2)n1-c1ccccc1 (configuration not stated),-0.5%,?,20.6µM*,8.1%,-22.0,-18.8%
COc1cccc(/C=N/n2c(N)c(S(=O)(=O)c3cccs3)c3nc4ccccc4nc32)c1,21.5%,-24.0%,?,-4.6%,5.2,28.3%
CCOc1ccccc1C1NC(=O)N(CC(=O)NC2CCCCC2)C2=C1C(=O)OC2 (configuration not stated),.,.,.,17.4%,.,.
CS(=O)(=O)N1CCc2ccc(C(=O)Nc3ccc(F)cc3Cl)cc21,.,.,.,42.3%,.,.
O=C(CSc1nnc(-c2ccccc2)n1Cc1ccccc1)NNC(=O)c1ccccc1O,-20.1%,16.4µM*,25.9µM*,-13.5%,10.0,-7.5%
CCc1cccc(NC(=O)Cn2c(=O)n(-c3ccccc3C)c(=O)c3c2c2cc(C)ccc2n3C)c1,.,?,?,0.0%,.,.
Oc1ccc(/C=N\Nc2cc(N3CCOCC3)nc(N3CCOCC3)n2)c(O)c1,-13.5%,20.6µM*,16.4µM*,3.5%,?,-18.1%
CCOC(=O)/C(O)=C/c1ncc(C(F)(F)F)cc1Cl,8.3%,23.1µM*,?,-16.7%,16.4,5.8%
Cc1ccc(C(=O)c2ccccc2C(=O)O)cc1C,15.1%,9.0%,0.1%,-6.3%,17.6,14.7%
COC(=O)N1c2ccccc2CCc2ccccc21,?,20.6µM*,16.4µM*,?,4.1,?
O=C(NCc1csc(-c2ncccn2)n1)C1COc2ccccc2C1 (configuration not stated),.,.,.,31.6%,.,.
O=C(Nc1ccc2nc(SCc3ccccc3)sc2c1)c1ccccc1F,.,16.4µM*,13µM*,-16.9%,.,.
CCCN(CCC)S(=O)(=O)c1ccc(C(=O)Nc2nnc(CSC)o2)cc1,?,?,?,-9.3%,86.0,?
O=C(NC1CC1)[C@@H]1C[C@H](Oc2ccccc2)CN1C(=O)C1(c2ccccc2)CC1,.,.,.,12.4%,.,.
Cc1ccc(-n2c(SCC(=O)NCC3CCCO3)nc3n[nH]c(C)c3c2=N)cc1Cl (configuration not stated),-10.9%[9.24 µM],9.2µM*,9.2µM*,1.1%,-17.8,-21.5%
CC[n+]1c(/C=C/c2ccc(OC)c(OC)c2)ccc2ccccc21,4.8%,?,?,7.94µM*,16.3,10.6%
CN(C)C(=O)C1CN(C(=O)NCc2ccc(F)cc2)CC12CCOCC2 (configuration not stated),.,.,.,-9.7%,.,.
C[C@@H]1CN([C@@H](C)CO)S(=O)(=O)c2ccc(Br)cc2O[C@H]1CN(C)C(=O)c1ccccc1F,-2.5%,?,?,9.8%,-19.5,-5.4%
C[n+]1ccc(/C=N/Nc2nc(Cl)c(C#N)c(Cl)c2Cl)cc1,-10.3%,?,?,-19.4%,-58.7*,?
